Among the data in PubChem BioAssay AID598 (SRMLSC, 2007) are viability values, retold here.

Screen size: about 85,000 compounds; about 5,100 (6%) were called active.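 The calls were made as follows: active = viability at or below 40%; inactive = viability above 40%.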 Shown is part of a subset that was picked to be rich in actives.

A short description of the experiment: H69AR cell viability reduction – human, 86K library, primary screen (AID 598).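 Also: multidrug resistant small cell line overexpressing MRP-1 efflux transporter; 100% = mean luminescence of untreated control wells.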 To be noted: H69AR lung tumor viability, ATP luminescence, 72 h; at 10 µM; stronger effect = lower value.
The term viability denotes a read-out of living cells in per cent, often relative to untreated cells. For the molecule `CCOc1ccc2nc(NC(=O)CSc3nc4c(c(=O)n(C)c(=O)n4C)n3CC)sc2c1`, the viability was 14.9% (active).

Turning to `C/C=C/C(=O)OCC(=O)Nc1ccc(F)cc1Cl`, the viability was 98.4% (inactive). `Cc1cc2nc(SCCN3CCOCC3)[nH]c2cc1C`: the viability was 109% (inactive). Then `Cn1cc(S(=O)(=O)N2CCN(c3ccc(F)cc3)CC2)c(=O)n(C)c1=O`, with 91.4% (inactive).

For `C=CCn1c(SCC(=O)/C(C#N)=C(\C)N)nc2sc(C)c(C)c2c1=O`, the viability was 6.3% (active).

On to `OC(CN=c1sc2ccccc2n1CC(O)COc1ccccc1)COc1ccccc1` (stereo not drawn), for which the viability is 23.3% (active). Then `CCN1CC=C2C(C#N)=C(N)C(C#N)(C#N)[C@H](c3ccoc3)[C@H]2C1`, with 84.8% (inactive).

For the molecule `C=CCNC(=O)c1cc2nc(C3CC3)cc(C(F)F)n2n1`, the viability is 91.1% (inactive). As for `CCNS(=O)(=O)c1ccc(NC(=O)Nc2cccc(OC)c2)cc1`, the figure is 82.3% (inactive). Then `CCN(c1ccccc1)S(=O)(=O)c1ccc(N)cc1`, with 89.9% (inactive); and `COc1ccccc1CNS(=O)(=O)c1ccc(C)cc1`, with 86.8% (inactive); and `CC1CCc2c(sc3nc4n(c(=O)c23)CCS4)C1` (stereo not drawn), with 80.8% (inactive). As for `CCOc1ccc(S(=O)(=O)NCC2CCCO2)cc1` (stereo not drawn), the figure is 97% (inactive).

As to `COc1ccc(-c2n[nH]c(C)c2-c2ccc(OC)c(OC)c2)c(O)c1`, the viability was 14.9% (active). As for `CN1CCN(c2nc3c(c(=O)[nH]c(=O)n3C)n2Cc2cccc3ccccc23)CC1`, the figure is 71.9% (inactive).

Consider `COc1c(F)c(F)c(C(=O)O)c(Nc2ccccc2C)c1F`, for which the viability was 98.5% (inactive). As for `O=C(C(c1ccccc1)c1ccccc1)N1CCN(CC(O)COc2ccccc2)CC1` (stereo not drawn), the figure is 27.1% (active); as for `Cc1ccc(S(=O)(=O)/N=C(\CN2CCOCC2)N2CCOCC2)cc1`, 96.2% (inactive). Then `O=c1c(-c2ccc3c(c2)OCCO3)c(C(F)(F)F)oc2cc(O)cc(O)c12`, with 39% (active); and `CSc1nc2ccc(S(=O)(=O)N3CCc4ccccc43)cc2s1`, with 64.1% (inactive). On to `CC(C)C(=O)Nc1c(C(=O)c2ccc(F)cc2)oc2ccccc12`, for which the viability is 83.5% (inactive).

Regarding `CCOc1ccc2[nH]c(=O)c(CN(Cc3nnnn3Cc3ccccc3)CC3CCCO3)cc2c1` (stereo not drawn), the viability is 34.3% (active).

In the case of `CC1CCC(N2CC(=O)N(Cc3ccc4c(c3)OCO4)C(c3ccc(F)cc3)C2=O)CC1` (stereo not drawn), the viability was 100% (inactive). As for `CCOC(=O)c1ccc2c(c1)nc(SCC(=O)NC(C)C)n2CC`, the viability is 84% (inactive). As for `CCCc1noc2c1/C(=N\O)CCC2`, the figure is 111% (inactive); as for `CCOc1ccccc1C(=O)NCCCn1ccnc1`, 98.9% (inactive); as for `COc1ccccc1N1CCN(C(=O)CN(Cc2ccc(Cl)cc2)S(C)(=O)=O)CC1`, 86.8% (inactive). Regarding `O=C(CN1CCCCCC1)N1c2ccccc2Sc2ccc(C(F)(F)F)cc21`, the viability was 36.8% (active). `Fc1ccc(N2CCN(Cc3cnc(Oc4ccc(Br)cc4)s3)CC2)cc1`: the viability was 90.4% (inactive).

For the molecule `CCn1c(SCC(=O)Nc2ccc(S(=O)(=O)Nc3onc(C)c3C)cc2)nnc1-c1ccccc1`, the viability is 98.3% (inactive). Regarding `N#CCSc1nc2c(c(=O)n1Cc1ccccc1)C1(CCCC1)Cc1ccccc1-2`, the viability is 80.7% (inactive).

For `COC(=O)c1ccccc1Oc1c(F)c(F)nc(N2CCOCC2)c1F`, the viability is 67.1% (inactive). For `CCOc1ccc(NC(=O)CN(C)CC(=O)Nc2cccc(Cl)c2C)cc1OCC`, the viability was 48.5% (inactive). Consider `O=S(=O)(NCCc1ccccc1)c1ccccc1`, for which the viability was 103% (inactive). As for `O=C(Oc1ccccc1C(=S)N1CCCCC1)c1cc([N+](=O)[O-])cc([N+](=O)[O-])c1`, the figure is 94.3% (inactive).

On to `CC1CC2=C(CC1/C=N/NC(N)=S)C(C)(C)CCC2` (stereo not drawn), for which the viability is 2.3% (active). As for `COc1ccc(C(C)=O)cc1CN1C(=O)NC2(CCCCC2C)C1=O` (stereo not drawn), the figure is 93.7% (inactive); as for `CCOC(=O)c1ccccc1NS(=O)(=O)c1ccc(OC)cc1`, 18.2% (active); as for `CCn1cc(C(=O)NCC2CCCO2)c(=O)c2cc(S(=O)(=O)N3CCCCC3)ccc21` (stereo not drawn), 87.7% (inactive).

For the molecule `C=CCn1c(SCc2c(C(=O)OC)sc(N)c2C(=O)OC)nnc1-c1ccc(Cl)cc1`, the viability is 45.2% (inactive). As for `O=C(COc1ccc(Cl)cc1)NCCSc1ccccc1`, the figure is 95.3% (inactive); as for `CCC(C)NC(=O)CCCc1ccccc1` (stereo not drawn), 86.3% (inactive). As for `O=C(N/N=C\c1cccc(Br)c1)c1ccccc1-n1cccc1`, the figure is 93.7% (inactive); as for `CCN(CC)S(=O)(=O)c1cccc(C(=O)NCC(=O)OCC(=O)NCc2ccccc2)c1`, 87.6% (inactive); as for `CCN(CC(=O)NC1CCS(=O)(=O)C1)c1nc(-c2cccnc2)nc2ccccc12` (stereo not drawn), 89.7% (inactive). Then `Cc1ccc(-n2ncc3c(=O)n(-c4ccc(C)c(C)c4)c(-c4ccco4)nc32)cc1`, with 31.3% (active); and `O=C(Nc1ccccc1C(=O)NCCCn1ccnc1)c1ccc(Cl)cc1Cl`, with 75.6% (inactive); and `CC(=O)c1cccc(NC(=O)C2CCCN2S(=O)(=O)c2cccc3nsnc23)c1` (stereo not drawn), with 88.1% (inactive).

In the case of `COC(=O)/C(NC(C)=O)=C(\C)c1ccc(Cl)cc1`, the viability was 102% (inactive). For the molecule `COc1ccc(-c2nnc(SC(C)C#N)o2)cc1` (stereo not drawn), the viability was 86.7% (inactive). In the case of `COc1c(C)cccc1C(=O)Nc1cc(Cl)ccc1N1CCOCC1`, the viability is 82.7% (inactive). As to `Cc1noc(C)c1S(=O)(=O)N(CC(=O)Nc1ccc2c(c1)OCCO2)c1ccc(C(C)C)cc1`, the viability was 56.8% (inactive). Consider `COc1ccc(-c2nnc(SC(=O)N3c4ccccc4Sc4ccccc43)o2)cc1`, for which the viability is 4.55% (active). As for `CCOC(=O)c1cnc(SCC(=O)Nc2ccccc2C(=O)OC)nc1N`, the figure is 87.2% (inactive); as for `COc1ccccc1NC(=O)CSc1nc2sc(C)c(C)c2c(=O)n1Cc1ccco1`, 58.9% (inactive). In the case of `Cc1cccc(N2CCN(C(c3ccc(N(C)C)cc3)c3nnnn3C(C)(C)C)CC2)c1C` (stereo not drawn), the viability was 83.3% (inactive). As to `Cc1cccc(S(=O)(=O)CC(=O)Nc2nc(-c3ccccc3)cs2)c1`, the viability was 99.7% (inactive). As for `Fc1ccccc1/C=C1\CCCC2=C1Nc1ncnn1C2c1ccccc1F` (stereo not drawn), the figure is 1.53% (active); as for `O=C(Nc1cc(-c2nn(CC(=O)N3CCCCC3)c(=O)c3ccccc23)ccc1N1CCOCC1)c1ccc(Cl)cc1`, 93.1% (inactive); as for `Cc1cccc(N2CCN(C(=O)c3cnn4c(C(F)F)cc(-c5ccccc5)nc34)CC2)c1C`, 28.9% (active).

As to `O=C(COc1ccccc1)Nc1nonc1NC(=O)COc1ccccc1`, the viability was 93.3% (inactive).

With `CC(Cc1cccs1)NC(=O)NC1CCCCC1` (stereo not drawn), the viability was 87% (inactive). As for `O=C(CN1CCCCC1)N1c2ccccc2Sc2ccc(C(F)(F)F)cc21`, the figure is 86.8% (inactive); as for `CCC(=O)NC(Nc1cc(C)ccn1)(C(F)(F)F)C(F)(F)F`, 99% (inactive); as for `COc1cc2c(cc1OC)C(c1ccc(C)o1)CC(=O)N2` (stereo not drawn), 85.8% (inactive).

Regarding `N#Cc1c(NC(=O)CSc2nc3ccccc3c(=O)n2Cc2ccco2)sc2c1CCCC2`, the viability is 3.86% (active). Consider `Cc1c(Br)cc(C(=O)N2CCCCCC2)c(C)c1C`, for which the viability is 85.9% (inactive). Regarding `CCOC(=O)c1ccc2c(c1)nc(C)n2CC`, the viability was 113% (inactive). Take `O=S(=O)(NN=C1CCCCCCC1)c1ccc(Br)cc1`: the viability was 88.9% (inactive).

For the molecule `O=C1Nc2ccccc2C12Nc1ccccc1S2` (stereo not drawn), the viability is 85.7% (inactive). Then `COc1ccc2c(c1)cc1n2CCN=C1NN`, with 90.8% (inactive). As for `COc1ccc(OC)c(-n2cc3c(=O)n(C)c(=O)n(C)c3c2)c1`, the figure is 29.6% (active). As for `CCOc1cc(N2CCOCC2)c(OCC)cc1NC(=O)COC(=O)[C@H](Cc1c[nH]c2ccccc12)NC(C)=O`, the figure is 71.8% (inactive); as for `Cc1cc(C)c2cc(CN(Cc3nnnn3Cc3ccc(F)cc3)C3CCCC3)c(=O)[nH]c2c1`, 64.6% (inactive); as for `CC(C)Cc1nc(N2CCOCC2)c(C#N)c2c1CCC2`, 89.6% (inactive). For `O=C(CSc1nc2cc3c(cc2c(=O)n1CCC1=CCCCC1)OCO3)NCc1ccco1`, the viability is 36.1% (active). Then `Cc1ccc(OC(=O)c2ccccc2C(=O)OCC(F)(F)C(F)F)cc1`, with 99.1% (inactive). As for `Cc1cc(NC(=O)Nc2ccccc2)n(-c2ccccc2)n1`, the figure is 92.7% (inactive); as for `COc1ccc(C(=O)c2oc3ccc(Br)cc3c2NC(C)=O)cc1`, 37.9% (active).

As for `O=C(Cc1ccccc1)Nc1c(C(=O)N2CCCCCC2)cnn1-c1ccccc1`, the viability was 96.5% (inactive).

For the molecule `COc1cccc(OCC(O)CN2CCN(CCO)CC2)c1` (stereo not drawn), the viability is 96.9% (inactive). Then `COc1cc(S(=O)(=O)N(Cc2cccs2)C2CC2)ccc1-n1cnnn1`, with 68% (inactive); and `CCCOC(=O)c1[nH]c2c(c1C)C(=O)CC(c1cccs1)C2` (stereo not drawn), with 34.2% (active); and `O=C(Nc1ccc(-c2nnc(-c3ccccc3)o2)cc1)C1CCCO1` (stereo not drawn), with 86% (inactive). Take `O=C(CSc1nnc(-c2cccnc2)n1CCc1ccccc1)NCc1ccccc1`: the viability is 89.6% (inactive). Then `Cc1ccc(NC(=S)NC(NC(=O)Cc2cccc3ccccc23)C(Cl)(Cl)Cl)cc1` (stereo not drawn), with 0.99% (active); and `N=c1c2c3c(sc2ncn1CCCN1CCOCC1)CCCCC3`, with 71% (inactive); and `Cc1nc2ccccc2c(=O)n1CCCn1ccnc1`, with 99% (inactive). Then `O=C(NCc1ccco1)c1ccc(Cn2c(=O)c3sccc3n(Cc3ccc(F)cc3)c2=O)cc1`, with 82.3% (inactive); and `CCOc1ccc(S(=O)(=O)Nc2ccc(S(=O)(=O)Nc3cc(OC)ccc3OC)cc2)cc1`, with 74.9% (inactive).

As to `Cn1c(COc2ccc(Cl)cc2)nc2ccccc2c1=O`, the viability was 77.5% (inactive). Then `Cc1cccc(OCCCC(=O)Nc2ccc(S(=O)(=O)N3CCCC3)cc2)c1`, with 89.2% (inactive).

Consider `CCSc1nnc(NC(=O)c2ccc(C)cc2)s1`, for which the viability was 103% (inactive). With `C1=C(CCNc2ncnc3c2cnn3-c2ccccc2)CCCC1`, the viability was 77% (inactive). Then `Cc1ccoc1C(=O)Nc1cccc(Oc2ccccc2)c1`, with 112% (inactive); and `CCOc1cc2[nH]c(=S)n(CCN3CCCCC3C)c(=O)c2cc1OCC` (stereo not drawn), with 82.5% (inactive). Then `O=C(O)[C@@H]1CCCN1c1ncnc2sc3c(c12)CCC3`, with 86.5% (inactive).

For the molecule `O=C1Nc2cc(Cl)c(Cl)cc2N(O)N1c1cc(Cl)cc(Cl)c1`, the viability is 102% (inactive).
